Results on seven molecules are retold here after PubChem BioAssay (Tox21).

Unmarked numbers belong to inactive results. Records with an inconclusive call do not appear. The source made the active and inactive calls. Unless noted, calls come from the whole dose curve; as a rule, active = well fitted curve in the direction sought with a large enough effect in the repeat runs; inconclusive = weak or mixed curves; inactive = no such curve, though single readings can be large; an effect the other way counts as inactive or inconclusive.

Test [1] can be described thus: qHTS assay for small molecules that induce genotoxicity in human embryonic kidney cells expressing luciferase-tagged ATAD5 (AID 651632). Note: nearly all actives have a fitted effect of over 15% in size. The method, boiled down: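 Quantitative HTS in HEK293T expressing luciferase-tagged ATAD5, whose levels rise upon DNA damage. Exposure ran 16 hr at 37C and 5% CO2, with luminescence read 30 min after Amplite addition at room temperature.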
A general note: qHTS replaces the single test concentration by a dilution series.

Test [2] is described as follows: qHTS assay for small molecule agonists of the p53 signaling pathway - cell viability (AID 651633; calls by dose curve;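 note: p53RE-bla HCT reporter cells with a stable beta-lactamase p53 reporter; nearly all actives have a fitted effect of over 30% in size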). The method, boiled down: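 Viability counter-read: CellTiter-Glo luminescence (30 min, room temperature) in the same p53RE-bla plates. These plates had been exposed to compounds for 16 h at 37 C.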
Test [3] can be described thus: qHTS assay for small molecules that induce genotoxicity in human embryonic kidney cells expressing luciferase-tagged ATAD5 - cell viability (AID 651634; calls by dose curve; note: nearly all actives have a fitted effect of over 25% in size). Summed up: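 After 15.5 hr incubation with compound at 37C, 5% CO2, HEK293T ATAD5-luciferase cells received CellTiter-Fluor reagent; fluorescence intensity was quantified following 30 min at 37C.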
A short description of test [4]: qHTS assay for small molecule disruptors of the mitochondrial membrane potential - cell viability (AID 720634; calls by dose curve;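 note: human HepG2 liver cancer cells; nearly all actives have a fitted effect of over 20% in size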). The method, boiled down: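 ATP-based luminescent viability readout (CellTiter-Glo, 30 min, room temperature) in HepG2 cells multiplexed with the m-MPI membrane potential dye; compound exposure lasted 1 hr at 37 C.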
Test [5] in a line: qHTS assay for small molecule disruptors of the mitochondrial membrane potential (AID 720635). Note: potency is the fitted concentration of half-maximal effect. Summed up: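 Mitochondrial membrane potential tracked with Mito-MPS dye, red aggregates (ex 540/em 590 nm) against green monomers (ex 490/em 535 nm). Compound treatment 1 hr at 37C, dye 30 min in HepG2.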
Test [6] is described as follows: qHTS assay to test for compound auto fluorescence at 590 nm (red) in HepG2 cells (AID 720674). The method, boiled down: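 Red autofluorescence (Ex/Em 540/590 nm, Rose Bengal sodium equivalents) was measured in HepG2 cells, 2,000 per well in MEM plus 10% FBS, plated overnight at 37 C. Readings were taken 1 hr after adding 23 nL compound or DMSO, at 37 C and 5% CO2.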

A short description of test [7]: qHTS assay to test for compound auto fluorescence at 535 nm (green) in HepG2 cells (AID 720675).
Test [8] in a line: qHTS assay to test for compound auto fluorescence at 460 nm (blue) in HEK293 cells (AID 720678). The method, boiled down:
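Blue read-out at excitation 405 nm and emission 460 nm follows overnight compound exposure of HEK293 cells at 37C in 5% CO2. Activity is given as auto fluorescence equivalency to triamterene.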

Test [9] can be described thus: qHTS assay to test for compound auto fluorescence at 590 nm (red) in HEK293 cells (AID 720679). Summed up: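 Red channel, Ex/Em 540/590nm; signal expressed as equivalency to Rose Bengal sodium. HEK293, 2,000 cells/well, 10% dialyzed FBS; 23 nL compound pinned after 4-5 hr attachment; overnight 37C/5% CO2 before reading.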
Test [10] can be described thus: qHTS assay to test for compound auto fluorescence at 535 nm (green) in HEK293 cells (AID 720680).
Test [11] can be described thus: qHTS assay to test for compound auto fluorescence at 460 nm (blue) in HEK293 cell free culture (AID 720681). The method, boiled down: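 Blue fluorescence (Ex 405/Em 460 nm, triamterene-equivalent) was read immediately after pin transfer of compound or DMSO into medium (DMEM, 10% FBS) without cells.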
A short description of test [12]: qHTS assay to test for compound auto fluorescence at 535 nm (green) in HEK293 cell free culture (AID 720682). Summed up: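 Intrinsic compound fluorescence is measured in culture medium containing 10% FBS, with excitation at 485 nm and detection at 535 nm, referenced to fluorescein.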
Test [13] is described as follows: qHTS assay to test for compound auto fluorescence at 590 nm (red) in HepG2 cell free culture (AID 720684). The method, boiled down: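 No cells present: MEM + 10% FBS only. Compound pinned in, red label read (540/590 nm). Activity = fluorescence equivalent to Rose Bengal sodium.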
The nature of test [14]: qHTS assay to test for compound auto fluorescence at 460 nm (blue) in HepG2 cell free culture (AID 720685). Summed up:
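Cell-free plates of MEM plus 10% FBS received 23 nL compound or DMSO vehicle; blue-channel (405/460 nm) intensity scored against triamterene as reference fluorophore.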

Test [15] is described as follows: qHTS assay to test for compound auto fluorescence at 535 nm (green) in HepG2 cell free culture (AID 720686).
Test [16] in a line: qHTS assay to test for compound auto fluorescence at 460 nm (blue) in HepG2 cells (AID 720687). The method, boiled down:
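Blue-channel autofluorescence (Ex/Em 405/460 nm, triamterene-equivalent) was measured after 1 hr compound exposure at 37 C, 5% CO2. Cells were HepG2, plated overnight at 37 C in MEM plus 10% FBS.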

The nature of test [17]: qHTS assay to test for compound auto fluorescence at 590 nm (red) in HEK293 cell free culture (AID 720683). The method, boiled down: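 Red-channel autofluorescence of compounds in culture medium (DMEM, 10% FBS), no cells, measured at 540/590 nm. Rose Bengal sodium is the reference fluorophore for equivalence.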
The target in test [18] is Glucocorticoid receptor (Homo sapiens) (UniProt P04150). The experiment in a line: qHTS assay to identify small molecule agonists of the glucocorticoid receptor (GR) signaling pathway (AID 720691; active = well fitted activation curve with a large enough effect in the signal ratio in the repeat runs, not every such curve was filed as active; the % refers to the signal ratio). To be noted: GR-bla HeLa, beta-lactamase reporter ratio, 18 h; activation: at 62.4 µM (top of the series) unless noted. Summed up:
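Cells: GR-bla HeLa, endogenous GR with stably integrated GRE-beta-lactamase reporter. Treatment 18 h, 37 C, compounds delivered in DMSO. Detection via LiveBLAzer B/G FRET substrate, 2 h RT, fluorescence intensity.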

Test [19] can be described thus: qHTS assay for small molecule agonists of the p53 signaling pathway (AID 651631; calls by dose curve; note: potency is the fitted concentration of half-maximal effect; nearly all actives have a fitted effect of over 15% in size). The method, boiled down: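 Fluorescence intensity from cleaved LiveBLAzer B/G substrate (2 h, room temperature) served as the signal. Beforehand, HCT-116 reporter cells bearing p53 response elements were treated 16 h at 37 °C with DMSO-dissolved compounds.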
Test [20] deals with Glucocorticoid receptor (Homo sapiens) (UniProt P04150). The experiment in a line: qHTS assay to identify small molecule antagonists of the glucocorticoid receptor (GR) signaling pathway (AID 720692; active = well fitted inhibition curve with a large enough effect in the signal ratio in the repeat runs, not every such curve was filed as active; the % refers to the signal ratio; note: potency is the fitted concentration of half-maximal effect). Summed up:
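Quantitative HTS in antagonist format: HeLa cells expressing endogenous GR and a stably integrated GRE-bla reporter, stimulated with 5 nM dexamethasone (final) alongside test compounds for 18 h.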

Glucocorticoid receptor (Homo sapiens), sequence (P04150 whole entry, looked up): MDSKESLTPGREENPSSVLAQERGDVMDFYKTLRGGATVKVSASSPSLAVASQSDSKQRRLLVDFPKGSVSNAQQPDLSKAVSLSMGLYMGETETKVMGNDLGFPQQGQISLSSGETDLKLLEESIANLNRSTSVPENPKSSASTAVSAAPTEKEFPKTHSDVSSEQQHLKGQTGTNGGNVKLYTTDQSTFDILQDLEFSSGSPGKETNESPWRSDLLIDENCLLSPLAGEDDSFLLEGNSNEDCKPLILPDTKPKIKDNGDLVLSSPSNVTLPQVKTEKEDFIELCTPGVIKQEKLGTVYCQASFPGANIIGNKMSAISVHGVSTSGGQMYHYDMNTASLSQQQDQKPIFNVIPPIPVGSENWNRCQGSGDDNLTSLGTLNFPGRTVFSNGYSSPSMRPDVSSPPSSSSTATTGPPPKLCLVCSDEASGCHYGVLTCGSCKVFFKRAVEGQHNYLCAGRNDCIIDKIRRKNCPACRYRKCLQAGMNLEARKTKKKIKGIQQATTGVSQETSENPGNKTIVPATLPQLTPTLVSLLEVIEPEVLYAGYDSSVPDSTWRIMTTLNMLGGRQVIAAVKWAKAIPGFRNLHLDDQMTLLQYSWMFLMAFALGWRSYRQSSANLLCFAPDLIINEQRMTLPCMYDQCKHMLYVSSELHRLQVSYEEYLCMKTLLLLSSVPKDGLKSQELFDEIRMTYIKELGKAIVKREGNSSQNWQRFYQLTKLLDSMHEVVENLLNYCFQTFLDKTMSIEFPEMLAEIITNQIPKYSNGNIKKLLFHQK

In the case of `CCCCOC(=O)CCCCCCCC(=O)OCCCC`, the Potency entry in [1], in test [2], in [3], in test [4], in test [5] and in [6] was “inactive” in each case. Moreover, the Potency entry in [7], in test [9], in [13] and in test [15] was “inactive” each time. Besides, the molecule was called inactive in test [8], in test [10], in [11], in test [12], in [14] and in [16].
Turning to `CCCCCCCC/C=C\CCCCCCCC(=O)OCC`, the Potency result in [1], in [2], in [3], in test [4], in test [5] and in test [6] was “inactive” in each case. In addition, the Potency result in [7], in test [9], in test [17], in test [13], in [15] and in [18] was “inactive” throughout. In addition, the call in test [8], in test [10], in test [11], in [12], in test [14] and in test [16] was inactive.
As for `C=CC(=O)OCCOc1ccccc1`, the Potency in test [19] was 68.5 µM (active); in test [20] it was 21.9 µM (active). The Potency result in test [3], in test [4], in [6], in test [7], in test [9] and in test [17] was “inactive” in each case. Besides, the Potency result in test [13], in test [15] and in test [18] was “inactive” throughout. Further, the molecule was classed as inactive in test [8], in [10], in test [11], in [12] and in [16].
Regarding `CCCCCCc1ccc(-c2ccc(C#N)cc2)cc1`, the Potency result in test [1], in [2], in [3], in [4], in [6] and in test [7] was “inactive” in each case. The Potency result in [9], in test [17], in test [13], in [15] and in [18] was “inactive” in each case. The Potency in [5] was 26.8 µM (active). Further, the molecule was called inactive in [8], in test [10], in test [11], in [12], in test [14] and in [16].
On to `NC(N)=NCCC[C@H](N)C(=O)O`, for which the Potency result in [1], in [2], in [3], in [4], in test [5] and in test [6] was “inactive” each time. Moreover, the Potency result in [7], in test [9], in test [17], in [13], in test [15] and in test [18] was “inactive” each time. Moreover, the molecule was called inactive in test [8], in [10], in test [11], in test [12] and in test [16].
Regarding `COc1ccc(-c2nc3ccc(C4=NNC(=O)CC4C)cc3[nH]2)cc1` (stereo not drawn), the Potency in test [19] is 11.9 µM (active). The Potency entry in test [2], in [4], in test [6], in test [7], in test [17] and in test [13] was “inactive” each time. For the same molecule, the Potency entry in [15] and in test [18] was “inactive” in each case. Also, the result in test [8], in [10], in [11], in test [12], in [14] and in test [16] was inactive.
With `CC(CSC(=O)c1ccccc1)C(=O)N1C[C@@H](Sc2ccccc2)C[C@H]1C(=O)O` (stereo partly drawn), the Potency entry in [1], in test [2], in test [3], in test [4], in test [5] and in [6] was “inactive” each time. Also, the Potency entry in test [7], in [9], in test [17], in [13], in [15] and in [18] was “inactive” each time. Further, the Potency entry in test [20] is “inactive”. Besides, the call in test [10], in [11], in test [12], in [14] and in test [16] was inactive.
